Unmarked numbers belong to inactive results. How the calls were made is not given here.
assay: inhibitors of hydroxyurea-induced Chk1 phosphorylation, primary screen, imaging, HeLa, phospho-Chk1 nuclear intensity (AID 1187); conditions: hydroxyurea-induced phospho-Chk1 immunofluorescence imaging, higher = more signal; further: test concentration not given here

| Structure (SMILES) | z-score |
| --- | --- |
| C=CCOC(=O)[C@@H]1[C@H]2C(=O)O[C@H](c3ccccc3)[C@H](c3ccccc3)N2[C@H](c2ccc(OCCOC(=O)[C@H]3C[C@H]4C(=O)N[C@@H](CCCCN(C)C)C(=O)N4[C@H]3c3cccc(OCCO)c3)cc2)[C@@]12C(=O)Nc1ccc(I)cc12 | -0.588 |
| O=C1O[C@@H](c2ccccc2)[C@@H](c2ccccc2)N2[C@@H](c3ccccc3OCCO)[C@]3(C(=O)Nc4ccc(C#CCCO)cc43)[C@@H](C(=O)N3CCN(c4ncccn4)CC3)[C@H]12 | 0.113 |
| CC1CC/C=C\[C@H]2OC34C=CCN(C(C)C)C(=O)[C@H]3N(CCCCCO)C(=O)[C@@H]4C2C(=O)O1 (stereo partly specified) | 0.532 |
| CCOC(=O)C1=CC[C@@H](c2ccccc2C(F)(F)F)N(S(=O)(=O)c2ccc(C)cc2)C1 | -0.341 |
| COC(=O)[C@@]1(Cc2ccccc2)[C@H]2c3cc(C(=O)N4CCCC4)n(Cc4ccsc4Br)c3C[C@H]2CN1C(=O)c1ccccc1 | 0.498 |
| Cc1ccc(S[C@]2(C(=O)O)CC(=O)N(Cc3ccccc3Cl)[C@@H]2c2ccc(CO)cc2)cc1 | -0.207 |
| C[C@]1(C(=O)O)c2ccccc2C(=O)N(Cc2ccccc2)[C@H]1c1ccc(CO)cc1 | 0.194 |
| COCCCNC(=O)[C@@]1(Sc2ccc(C)cc2)CC(=O)N(C2Cc3ccccc3C2)[C@@H]1c1ccc(CO)cc1I | 0.94 |
| CCOC(=O)C[C@H]1[C@H](OC(=O)c2ccc(-c3ccccc3)cc2)[C@@H](NC(=O)C2CCCCC2)c2cc(OCCCO)ccc2N1C(=O)c1ccccc1 | 0.0385 |
| CCCC=C(CCC)[C@@H](NP(=O)(c1ccccc1)c1ccccc1)c1ccc(C(F)(F)F)cc1 | -0.0984 |
| O=C1c2ccccc2[C@@]2(Cc3ccccc3N(C3CC3)C2=O)[C@H](c2ccc(CO)cc2)N1C1CCCCC1 | 0.349 |
| [N-]=[N+]=NCc1ccccc1C[C@]1(C(=O)NCC(O)CO)N=C(c2ccc(OCCCO)cc2)O[C@H]1c1ccccc1CN=[N+]=[N-] (stereo partly specified) | 0.414 |
| C=C(C(=O)CC[C@H](OC(=O)c1cccnc1)c1ccc(CO)o1)C(C)C | -0.0632 |
| CC(C)N1CC=CC23O[C@@H]4C=CCOC(=O)[C@@H]4[C@H]2C(=O)N(C(C)CO)[C@@H]3C1=O (stereo partly specified) | -0.0881 |
| COc1cc2c(cc1OC)CN(C(=O)[C@@H]1[C@H]3C(=O)O[C@H](c4ccccc4)[C@H](c4ccccc4)N3[C@H](c3ccccc3OCCO)[C@@]13C(=O)Nc1ccc(C#CC4(O)CCCCCC4)cc13)CC2 | -0.522 |
| COc1ccc(NN2C(C(O)c3ccccn3)C=CC3C(=O)N(C4CCCCC4)C(=O)C32)cc1 (stereo unspecified) | -0.488 |
| O=C(O)[C@H]1C[C@H]2C(=O)N3CCC[C@H]3C(=O)N2[C@H]1c1cccc(OCCO)c1 | 0.0679 |
| CCOC(=O)C[C@H]1[C@H](OC(=O)Cc2ccc3c(c2)OCO3)[C@@H](NC(=O)Cc2ccc(OC)cc2)c2cc(OCCCO)ccc2N1C(=O)c1ccccc1 | -0.165 |

| Structure (SMILES) | z-score |
| --- | --- |
| O=c1cccc(-c2cccc(Cl)c2)o1 | -0.411 |
| COC(=O)[C@@]1(Cc2ccccc2)[C@H]2c3cc(C(=O)N4CCCC4)[nH]c3C[C@H]2CN1C(=O)c1ccccc1 | 1.21 |
| C=C(CCCC)/C(=C/C[C@@H](OC(C)=O)c1ccc(CO)o1)c1cc(C(=O)OC)ccc1OC | 0.471 |
| CC(C)CN1C(=O)[C@@]2(Cc3ccccc31)c1ccccc1C(=O)N(Cc1ccccc1C(F)(F)F)[C@H]2c1ccc(CO)cc1 | -0.408 |
| CCOC(=O)C[C@H]1[C@H](OC(=O)Cc2ccc3c(c2)OCO3)[C@@H](NC(=O)C2CCCCC2)c2cc(OCCCO)ccc2N1C(=O)c1ccc2ccccc2n1 | -0.0148 |
| C[C@@H](OCc1ccccc1)C1NC(=O)[C@@]23C(=O)N[C@@H](Cc4ccccc4)C2[C@H](C)[C@@]2(C)O[C@H]2C3/C=C/C/C=C\CNC(=O)CNC1=O (stereo partly specified) | 0.734 |
| C=C(C(=O)CC[C@H](OC(C)=O)c1cccc(OCCO)c1)C(C)C | 0.41 |
| CC=CC(O)C1C=CC2C(=O)N(c3ccccc3)C(=O)C2N1Nc1ccc([N+](=O)[O-])cc1 (stereo unspecified) | -0.973 |
| CC(C)C(O)C1C=CC2C(=O)N(C)C(=O)C2N1Nc1ccccc1 (stereo unspecified) | 0.193 |
| O=C1c2ccccc2[C@](Cc2ccccc2I)(C(=O)NCc2ccccc2)[C@H](c2ccc(CO)cc2)N1C1CCCCC1 | -0.12 |
| O=C1C2C=CC(C(O)c3cc(C(F)(F)F)cc(C(F)(F)F)c3)N(Nc3ccc([N+](=O)[O-])cc3)C2C(=O)N1c1ccccc1 (stereo unspecified) | -0.331 |
| CC(C)(C)OC(=O)CC[C@]1(C(=O)NCCN2CCOCC2)N=C(c2ccc(OCCCO)cc2)O[C@H]1c1ccccc1 | 0.201 |
| C=CC[C@@H](OC(=O)Nc1ccc(OC)cc1)c1ccc(OCCO)cc1 | -0.431 |
| O=C1NC(=O)C2C1C=CC(C(O)c1ccc3c(c1)OCO3)N2Nc1ccccn1 (stereo unspecified) | 0.14 |
| Cc1ccc(S[C@]2(C(=O)NC(C)C)CC(=O)N(C3Cc4ccccc4C3)[C@@H]2c2ccc(CO)cc2I)cc1 | 0.191 |
| COc1ccc([Si](C)(C)[C@H]2[C@H](CCO)O[C@@]3(C(=O)N(Cc4cccc(N5CCCCC5=O)c4)c4ccccc43)[C@@H]2C)cc1 | -0.572 |
| COc1ccc([Si](C)(C)[C@H]2[C@H](CC(=O)N3Cc4ccccc4C[C@H]3CO)O[C@@]3(C(=O)N(Cc4cccc(N5CCCCC5=O)c4)c4ccccc43)[C@@H]2C)cc1 | -0.35 |
| NC(=O)NCC#Cc1ccc2c(c1)[C@]1(C(=O)N2)[C@H](C(=O)Nc2nc3ccccc3s2)[C@H]2C(=O)O[C@H](c3ccccc3)[C@H](c3ccccc3)N2[C@@H]1c1ccc(O)cc1 | 0.194 |
